This is a sample that favours compounds with a hit; in the whole collection about 4.6% have one here.
ABHD5-PLIN5 inh – inhibitors of human ABHD5-perilipin-5 interaction | Q00G26+Q8WTS1 | Split G. princeps luciferase complementation, luminescence, 4 h | inhibition, % at 4 µM | 360,000 compounds, 0.78% hits | AID 602281;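 active means inhibition above the mean inhibition across every tested compound plus 3 SD, cut at about 22% in these data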;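 further: 0% = DMSO only wells and the 100% control is not disclosed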
Target sequence (Q00G26 whole entry, looked up): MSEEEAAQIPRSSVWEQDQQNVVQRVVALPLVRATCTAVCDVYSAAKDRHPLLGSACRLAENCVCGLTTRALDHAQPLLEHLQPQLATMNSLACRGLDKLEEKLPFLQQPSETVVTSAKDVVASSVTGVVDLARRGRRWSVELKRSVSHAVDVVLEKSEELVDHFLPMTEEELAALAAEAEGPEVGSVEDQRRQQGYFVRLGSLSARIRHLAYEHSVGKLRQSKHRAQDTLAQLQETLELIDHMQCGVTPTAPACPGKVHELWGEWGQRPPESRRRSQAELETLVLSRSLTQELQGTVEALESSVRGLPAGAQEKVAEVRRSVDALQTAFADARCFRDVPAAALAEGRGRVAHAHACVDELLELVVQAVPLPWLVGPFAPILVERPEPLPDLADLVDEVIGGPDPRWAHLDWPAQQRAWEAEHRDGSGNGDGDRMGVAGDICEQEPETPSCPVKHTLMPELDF
Target sequence (Q8WTS1 whole entry, looked up): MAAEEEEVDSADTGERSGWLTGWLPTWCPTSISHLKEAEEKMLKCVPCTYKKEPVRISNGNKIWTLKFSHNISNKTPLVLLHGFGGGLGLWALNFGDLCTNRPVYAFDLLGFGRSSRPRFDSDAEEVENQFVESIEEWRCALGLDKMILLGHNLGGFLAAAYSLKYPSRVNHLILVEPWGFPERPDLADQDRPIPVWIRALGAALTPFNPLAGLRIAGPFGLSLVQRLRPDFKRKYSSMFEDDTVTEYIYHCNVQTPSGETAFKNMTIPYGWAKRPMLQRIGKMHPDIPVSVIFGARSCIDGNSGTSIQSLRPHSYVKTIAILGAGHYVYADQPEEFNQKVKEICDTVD
Mdm2-MdmX inh – inhibitors of human Mdm2/MdmX interaction. O15151+Q00987. SaOS-2 split-luciferase Mdm2/MdmX complementation, luminescence. inhibition, % at 8 µM. 330,000 compounds, 3% hits;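 active means inhibition of at least 50% at 8 µM in the primary screen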
HIF-2a inh – HIF-2a inhibition; inhibition, % at 18.8 µM; 360,000 compounds, 0.72% hits; 786-0 RCC cells HIF-2a reporter, luciferase luminescence, overnight; AID 624352;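 active means inhibition of the luminescence signal of 40% or more relative to plate controls, in a single-dose primary screen at 18.75 µM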
Peg3 prom inh-1 – Peg3 promoter activity inhibition | inhibition, % at 20 µM | 360,000 compounds, 1.7% hits | HeLa PEG-Prom luciferase reporter, luminescence, overnight;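 active means inhibition of at least 50% at 20 µM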
KKLEB cytotox – reduces viability of KKLEB cystic fibrosis airway cells; 360,000 compounds, 0.36% hits; activity change (cytotoxicity), % at 5 µM; KKLEB CF airway cells viability, ATPlite luminescence, overnight; hits give low values; cells stimulated with P. aeruginosa culture filtrate;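 active means corrected activity change at or below -50% at 5 µM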
CF NFkB block – inhibitors of cystic fibrosis induced NF-kB. inhibition, % at 5 µM. 360,000 compounds, 0.86% hits. KKLEB NF-kB-GFP reporter, PAF-induced, GFP fluorescence overnight;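 active means at least 50% inhibition at 5 µM, scaled per plate between neutral and stimulator controls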;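 further: PAF is a Pseudomonas aeruginosa culture filtrate used as stimulus; plate controls were PAF-stimulated DMSO wells for no effect and unstimulated DMSO wells for full effect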
Mdm2 MdmX conf-1 – human Mdm2/MdmX binding inhibition, confirmed; shares compounds with Mdm2-MdmX inh; AID 489028; inhibition, % at 8 µM; 10,000 compounds, 55% hits; luminescent assay
FLuc counter – full-length luciferase inhibition in Mdm2/MdmX counter-screen; shares compounds with Mdm2-MdmX inh; SaOS-2 full-length luciferase counterscreen, luminescence; inhibition, % at 8 µM; 6,200 compounds, 77% hits;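 active means mean inhibition at 8 µM reaching about 37%, which flags the compound as non-specific, limit read from the data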;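 further: p53-null SaOS-2 cells with luciferase driven by a doxycycline-inducible promoter; compound on cells about two nights before reading with doxycycline added after day one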
Peg3 prom inh-2 – Peg3 promoter inhibition confirmation; shares compounds with Peg3 prom inh-1; HeLa PEG-Prom luciferase reporter, luminescence, overnight; inhibition, % at 20 µM; 1,300 compounds, 84% hits; AID 602417;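 active means at 20 µM dose, 40% or more inhibition averaged across four replicates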
CF NFkB inh conf – confirmation of cystic fibrosis induced NF-kB inhibitors; AID 602472; shares compounds with CF NFkB block; KKLEB CF airway cells, PAF-induced NF-kB-GFP fluorescence, overnight; inhibition, % at 5 µM; 1,300 compounds, 64% hits;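 further: stimulus PAF is a Pseudomonas aeruginosa filtrate and not platelet activating factor; plate controls were DMSO wells with stimulus for no effect and unstimulated DMSO wells for full effect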
ABHD5-PLIN5 conf – confirmation of human ABHD5-PLIN5 interaction inhibitors; shares compounds with ABHD5-PLIN5 inh; biochemical ABHD5-PLIN5 interaction, luminescence; inhibition, % at 4 µM; 2,200 compounds, 67% hits; in the data active means inhibition above about 23%;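 further: 0% = DMSO vehicle wells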
HNF4 counter – HNF4 split-luciferase signal hit, counter-screen. shares compounds with ABHD5-PLIN5 inh. HNF4 dimerization, luminescence, biochemical. inhibition, % at 4 µM. 2,200 compounds, 77% hits;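 active means mean inhibition across replicate wells exceeding the computed hit threshold, cut at about 13% in these data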;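 further: light from luciferase halves that rejoin when HNF4 fusion proteins dimerize; 0% = DMSO only wells and the 100% control is not given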
Mdm2 MdmX conf-2 – Mdm2/MdmX (human) interaction inhibition, confirmed; shares compounds with HIF-2a inh; inhibition, % at 8 µM; 740 compounds, 99% hits; SaOS-2 split-luciferase Mdm2/MdmX complementation, luminescence;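 active means mean inhibition of the luminescence signal across two replicates at or above 26 percent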
HIF-2a conf – confirmation of HIF-2a inhibitors. 786-0 RCC cells, HIF-2a luciferase reporter luminescence, overnight. AID 651580. inhibition, % at 18.8 µM. 1,800 compounds, 56% hits. shares compounds with HIF-2a inh;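 active means mean inhibition across four replicates of at least 40 percent at the single tested concentration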
HIF-1a counter – counter-screen for HIF-2a inhibitors: HIF-1a inhibition in MiaPaCa-2 cells; shares compounds with HIF-2a inh; 1,800 compounds, 72% hits; MiaPaCa-2 HIF-1a luciferase reporter, desferoxamine, overnight; inhibition, % at 18.8 µM;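 active means mean inhibition of the reporter signal across four replicates at the single tested dose of 50% or more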
* hit, by the source's call; nt = no result given. Unless noted, no stated cut-off is given here; in the data, active means inhibition above about 40%; inactive means the rest.

SMILES	ABHD5-PLIN5 inh	Mdm2-MdmX inh	HIF-2a inh	Peg3 prom inh-1	KKLEB cytotox	CF NFkB block	Mdm2 MdmX conf-1	FLuc counter	Peg3 prom inh-2	HIF-2a conf	HIF-1a counter	others
O=C(N/N=C/c1sc(N2CCOCC2)nc1-c1ccccc1)c1cccc(S(=O)(=O)N2CCCC2)c1	4	79*	32	66*	5	-26	72*	41*	66*	nt	nt	Mdm2 MdmX conf-2=80*
Cc1nc2[nH]c(=O)n(O)c(=O)c2s1	8	nt	3	4	0	-4	nt	nt	nt	nt	nt
Cn1nnnc1Sc1ncnc2scc(-c3ccsc3)c12	9	100*	66*	95*	7	47	85*	53*	96*	49*	100*	Mdm2 MdmX conf-2=103*
CC(=O)N1CCc2c(sc(NC(=O)Cc3ccc(C)cc3C)c2C#N)C1	-8	10	6	11	-12	9	nt	nt	nt	nt	nt
O=C(c1ccccc1)c1nn(-c2ccc(Cl)cc2)c(=O)cc1C(F)(F)F	-5	95*	46*	79*	-15	-4	78*	56*	nt	-2	107*	Mdm2 MdmX conf-2=103*
Cc1ccc(CS(=O)(=O)c2ncc(Cl)c(C(=O)Nc3nnc(C(C)C)s3)n2)cc1	57*	96*	76*	110*	-86*	85*	38	0	nt	88*	106*	ABHD5-PLIN5 conf=87*;HNF4 counter=55*
CC1(c2nnnn2-c2ccc3c(c2)OCCO3)CCC(=O)N1CC(F)(F)F (stereo not drawn)	1	nt	-147	nt	nt	nt	nt	nt	nt	nt	nt
CCOC(=O)[C@]12CCCC=C1N(Cc1ccc(Cl)cc1Cl)C(=O)[C@H](CC(=O)NCc1cccs1)C2	5	nt	-52	nt	nt	nt	nt	nt	nt	nt	nt
O=NN(CC(=O)NNc1ccccc1)CC(=O)NNc1ccccc1	3	nt	5	-2	-5	15	nt	nt	nt	nt	nt
CNc1cncc(-c2cccnc2)n1	1	nt	5	-9	-8	11	nt	nt	nt	nt	nt
COc1ccc(C2=NN(C(=O)COC(=O)c3ccc(S(C)(=O)=O)c([N+](=O)[O-])c3)C(c3ccco3)C2)cc1 (stereo not drawn)	29*	98*	61*	94*	-80*	84*	91*	52*	nt	7	103*	ABHD5-PLIN5 conf=51*;HNF4 counter=90*;Mdm2 MdmX conf-2=103*
Cc1ccc(C(=O)Cn2c(C(=O)/C=C/c3ccccc3)nc3ccccc32)cc1	8	56*	48*	44	-16	10	55*	53*	nt	-4	60*
N#C/C(=C\c1ccc([N+](=O)[O-])o1)c1nc2ccccc2[nH]1	nt	97*	nt	nt	nt	nt	70*	61*	nt	nt	nt	Mdm2 MdmX conf-2=103*
CCOc1cc(C=C(C(=O)OC)C(=O)OC)ccc1OCc1ccc([N+](=O)[O-])cc1	66*	96*	92*	107*	-2	31	75*	44*	nt	98*	107*	ABHD5-PLIN5 conf=96*;HNF4 counter=90*

From PubChem BioAssay
